Measurements as given in PubChem BioAssay.
The source made the active and inactive calls.

Experiments:
[1] = tested on: Human papillomavirus type 1a protein E7 (residues 44-93); experiment: HPV1a E7 fragment binders on microarrays, primary screen, biochemical, small-molecule microarray, residues 44-93, 635 nm fluorescence (AID 1108); settings: small-molecule microarray binding, fluorescence 635 nm; higher = more signal;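 note: E7 fragment applied at 1 µg/mL in TBST for 1 h at 4 C; score combines spot fluorescence with its signal to noise ratio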
[2] = modulators of HCV replicon luciferase signal, primary screen, HCV replication inhibitor project, Huh7 cells, luciferase reporter (AID 1109); settings: 48 h, higher = more signal;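 note: huh7 hepatoma cells harbouring a luciferase neomycin HCV replicon reporter; luciferase luminescence as measure of HCV replicon replication; test concentration not given here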
[3] = molecular target: Left-right determination factor 2 (Homo sapiens) (UniProt O00292); experiment: LEFTY2 binders on small-molecule microarrays, primary screen, biochemical, small-molecule microarray, 635 nm fluorescence scan (AID 1110); settings: LEFTY2 binding, higher = more signal
[4] = molecular target: Calmodulin-1 (Homo sapiens) (UniProt P0DP23); experiment: CALM1 binders on microarrays, EGTA buffer, profiling panel, biochemical, small-molecule microarray, Cy5-labelled CALM1 (AID 1111); settings: Cy5-CALM1 binding fluorescence, higher = more signal;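 note: labelled calmodulin applied in Tris saline Tween buffer holding calcium plus EGTA and DTT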
[5] = molecular target: Calmodulin-1 (Homo sapiens) (UniProt P0DP23); experiment: calcium-bound CALM1 binders on microarrays, profiling panel, artefact control for SMM control-protein annotation, biochemical, small-molecule microarray, Cy5-labelled CALM1, plus calcium (AID 1112); settings: Cy5-CALM1 binding fluorescence, higher = more signal;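 note: score merges spot fluorescence with signal to noise from triplicate slides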
[6] = small-molecule microarray binders of probe aWnt5a, primary screen, biochemical, biotinylated probe, 635/667 nm fluorescence (AID 1113); settings: higher = more signal;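 note: score merges 667 nm fluorescence intensity with signal-to-noise per printed feature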
[7] = small-molecule microarray binders of probe aShh, primary screen, biochemical, biotinylated probe, 635/667 nm fluorescence (AID 1114); settings: higher = more signal;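 note: probe is biotin-labelled aShh protein from a stem cell growth factor screen; measures binding of labelled protein to compounds printed on the slide; score merges feature fluorescence at 667 nm with signal-to-noise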
[8] = small-molecule microarray binders of probe aNog, primary screen, biochemical, biotinylated probe, 635/667 nm fluorescence (AID 1115); settings: higher = more signal;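 note: probe is biotinylated aNog protein used at 0.15 µg/mL for 1 h at 4 C; z-score combines 667 nm fluorescence of each spot with its signal to noise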
[9] = molecular target: Torsin-1A-interacting protein 1 (Homo sapiens) (UniProt Q5JTV8); experiment: LAP1 binders from COS7 cell lysate, primary screen, small-molecule microarray, 635/667 nm fluorescence (AID 1116); settings: COS7-hLAP1 lysate binding, 635 nm fluorescence, higher = more signal
[10] = molecular target: Alpha-bungarotoxin (Bungarus multicinctus) (UniProt P60615); experiment: alpha-bungarotoxin binders on microarray, profiling panel, artefact control for SMM control protein annotation, biochemical, small-molecule microarray, Alexa647 label, 635/667 nm fluorescence (AID 1117); settings: alpha-BTX-A647 binding fluorescence, higher = more signal
Albumin (Bos taurus) = Albumin (Bos taurus) (UniProt P02769); experiment: bovine serum albumin binders on microarray, profiling panel, artefact control for SMM control protein annotation, biochemical, small-molecule microarray, Alexa647 label, 635/667 nm fluorescence (AID 1118); settings: BSA-A647 binding, fluorescence 635 nm, higher = more signal;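 note: score merges 667 nm emission intensity and signal-to-noise per printed compound spot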
[11] = small-molecule microarray binders of probe aXIP, primary screen, biochemical, NeuroSMM set, 635/667 nm fluorescence (AID 1119); settings: higher = more signal, called active from +8 up or from −8 down;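 note: probe is the protein aXip251-270 applied at 1 µg/mL to compound-printed slides; binding of probe to printed compounds measured as 667 nm fluorescence plus signal to noise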
[12] = small-molecule binders of probe aNOTCH3, primary screen, biochemical, small-molecule microarray, 635/667 nm fluorescence (AID 1120); settings: higher = more signal;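 note: probe is a biotin-tagged antibody raised against NOTCH3 rather than NOTCH3 protein; score merges spot fluorescence near 667 nm with spot signal to noise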
[13] = small-molecule binders of probe aNOTCH2, primary screen, biochemical, small-molecule microarray, 635/667 nm fluorescence (AID 1121); settings: higher = more signal;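 note: score merges feature fluorescence read at 667 nm with its signal to noise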
[14] = molecular target: Carbonic anhydrase 2 (Homo sapiens) (UniProt P00918); experiment: CAII small-molecule binders, profiling panel, biochemical, small-molecule microarray, Alexa647-labelled CAII (AID 1122); settings: CAII-A647 binding fluorescence, higher = more signal
[15] = COS7 lysate on small-molecule microarray, probe aHis, 635 nm (AID 1123); settings: COS7 cell lysate, fluorescence, higher = more signal;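 note: z-score combines 667nm fluorescence intensity with signal-to-noise per printed compound spot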
[16] = compound binding in COS7 lysate, probe aLAP1, primary screen, cell lysate, small-molecule microarray (AID 1124); settings: probe aLAP1, fluorescence, higher = more signal;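 note: lysate comes from COS7 cells expressing LAP1 and is applied at 0.3 µg/mL; score merges spot fluorescence near 667 nm with signal-to-noise over triplicate slides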
Sam68 (KHDRBS1) = experiment: Sam68 small-molecule binders, primary screen, biochemical, small-molecule microarray, 635 nm fluorescence (AID 1125); settings: small-molecule microarray binding, higher = more signal;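 note: score merges 667 nm channel intensity with signal to noise over triplicate slides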
[17] = tested on: Chordin-like protein 2 (CHRDL2); experiment: CHRDL2 small-molecule binders, primary screen, biochemical, small-molecule microarray, 635 nm fluorescence (AID 1126); settings: small-molecule microarray binding, fluorescence 635 nm; higher = more signal;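 note: printed compound slides probed with Chrdl2 protein at 4 µg/mL for 1 h at 4 C; score merges 667 nm emission intensity with signal to noise over three replicate slides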
[18] = molecular target: Concanavalin-A (Canavalia ensiformis) (UniProt P02866); experiment: ConA small-molecule binders, primary screen, artefact control for SMM control protein annotation, biochemical, small-molecule microarray, Alexa647 label, 635 nm (AID 1127); settings: ConA-A647 binding fluorescence, higher = more signal;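 note: z combines 667 nm emission intensity with signal-to-noise across three replicate slides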
Sequence of Concanavalin-A (Canavalia ensiformis) (P02866 whole entry, looked up): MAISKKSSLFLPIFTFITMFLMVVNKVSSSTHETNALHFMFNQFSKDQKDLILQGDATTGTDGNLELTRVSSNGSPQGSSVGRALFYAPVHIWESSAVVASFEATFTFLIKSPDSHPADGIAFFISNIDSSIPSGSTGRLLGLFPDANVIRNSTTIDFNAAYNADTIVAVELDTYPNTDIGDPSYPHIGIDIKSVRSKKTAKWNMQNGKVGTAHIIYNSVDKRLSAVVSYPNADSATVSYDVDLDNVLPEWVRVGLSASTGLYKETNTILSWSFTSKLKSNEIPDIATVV

Sequence of Torsin-1A-interacting protein 1 (Homo sapiens) (Q5JTV8 whole entry, looked up): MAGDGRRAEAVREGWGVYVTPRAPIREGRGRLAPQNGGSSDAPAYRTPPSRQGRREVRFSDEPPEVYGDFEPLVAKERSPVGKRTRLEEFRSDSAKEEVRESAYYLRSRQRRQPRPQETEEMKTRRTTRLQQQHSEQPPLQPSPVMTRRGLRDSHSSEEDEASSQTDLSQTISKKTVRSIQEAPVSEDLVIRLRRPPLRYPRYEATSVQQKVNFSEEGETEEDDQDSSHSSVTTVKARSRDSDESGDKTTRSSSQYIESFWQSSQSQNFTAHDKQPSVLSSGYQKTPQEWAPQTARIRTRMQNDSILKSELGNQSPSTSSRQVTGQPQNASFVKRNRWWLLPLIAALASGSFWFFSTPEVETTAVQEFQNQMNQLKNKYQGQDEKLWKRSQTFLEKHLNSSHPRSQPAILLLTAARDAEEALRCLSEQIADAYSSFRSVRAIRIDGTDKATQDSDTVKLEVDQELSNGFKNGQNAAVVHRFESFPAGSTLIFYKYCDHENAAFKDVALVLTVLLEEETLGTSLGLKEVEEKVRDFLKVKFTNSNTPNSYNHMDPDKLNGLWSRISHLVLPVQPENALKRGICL
Sequence of Albumin (Bos taurus) (P02769 whole entry, looked up): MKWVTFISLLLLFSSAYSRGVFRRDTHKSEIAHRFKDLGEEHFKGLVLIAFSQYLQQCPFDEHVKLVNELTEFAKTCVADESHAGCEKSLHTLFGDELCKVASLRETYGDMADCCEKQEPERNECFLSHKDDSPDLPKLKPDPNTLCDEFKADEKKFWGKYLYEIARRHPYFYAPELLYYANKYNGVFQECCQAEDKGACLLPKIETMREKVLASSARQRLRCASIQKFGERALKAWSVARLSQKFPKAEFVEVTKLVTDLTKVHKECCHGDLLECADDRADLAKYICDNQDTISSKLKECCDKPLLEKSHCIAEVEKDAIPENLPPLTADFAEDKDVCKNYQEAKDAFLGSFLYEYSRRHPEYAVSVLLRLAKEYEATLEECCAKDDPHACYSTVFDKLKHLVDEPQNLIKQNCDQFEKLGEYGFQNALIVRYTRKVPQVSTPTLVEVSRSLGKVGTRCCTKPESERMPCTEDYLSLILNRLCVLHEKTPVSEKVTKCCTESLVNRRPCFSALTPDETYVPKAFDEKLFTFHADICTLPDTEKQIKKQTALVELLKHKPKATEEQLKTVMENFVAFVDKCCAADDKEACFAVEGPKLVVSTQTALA
Sequence of Left-right determination factor 2 (Homo sapiens) (O00292 whole entry, looked up): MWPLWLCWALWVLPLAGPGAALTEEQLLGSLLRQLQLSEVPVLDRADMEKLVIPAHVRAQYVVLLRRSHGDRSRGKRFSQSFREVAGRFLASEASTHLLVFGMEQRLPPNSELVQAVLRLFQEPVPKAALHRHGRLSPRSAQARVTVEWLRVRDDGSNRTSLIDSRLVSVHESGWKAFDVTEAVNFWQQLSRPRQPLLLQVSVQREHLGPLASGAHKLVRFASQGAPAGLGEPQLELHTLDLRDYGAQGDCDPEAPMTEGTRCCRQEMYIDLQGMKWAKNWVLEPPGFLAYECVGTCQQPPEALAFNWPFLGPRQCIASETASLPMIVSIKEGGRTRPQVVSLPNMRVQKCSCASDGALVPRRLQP
Sequence of Alpha-bungarotoxin (Bungarus multicinctus) (P60615 whole entry, looked up): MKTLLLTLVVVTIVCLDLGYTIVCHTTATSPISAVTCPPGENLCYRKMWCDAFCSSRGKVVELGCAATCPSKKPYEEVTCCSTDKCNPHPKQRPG

Row | Compound | composite z-score [1] | z-score [2] | composite z-score [3] | composite z-score [4] | composite z-score [5] | composite z-score [6] | composite z-score [7] | composite z-score [8] | composite z-score [9] | composite z-score [10] | composite z-score (Albumin (Bos taurus)) | composite Z-score [11] | composite z-score [12] | composite z-score [13] | composite z-score [14] | composite z-score [15] | composite z-score [16] | composite z-score (Sam68 (KHDRBS1)) | composite z-score [17] | composite z-score [18]
1 | O=C(NCC(O)CO)[C@@]1(Cc2ccccc2)N=C(c2ccc(OCCCO)cc2)O[C@H]1c1ccccc1 (stereo not given in full) | 0.546 | -0.99 | -1.13 | 2.01 | 1.36 | -0.241 | 0.334 | -0.57 | 2.48 | 1.77 | 0.944 | 0.805 (inactive) | 0.331 | 0.257 | 0.852 | 2.83 | 1.01 | 1.24 | -1.34 | 0.785
2 | COc1ccc([Si](C)(C)[C@H]2[C@H](CC(=O)N3CCC[C@H]3CO)O[C@@]3(C(=O)N(c4ccccc4)c4ccccc43)[C@@H]2C)cc1 | -0.542 | -1.12 | 0.301 | -0.363 | -0.366 | -0.156 | -0.13 | -0.1 | 0.429 | 0.0488 | 0.723 | -0.352 (inactive) | -0.191 | -0.185 | 0.655 | -0.0779 | 0.0352 | -0.126 | 0.515 | 0.493
3 | COc1ccc(C(O)C2C=CC3C(=O)N(c4ccccc4)C(=O)C3N2Nc2ccccc2)c2ccccc12 (stereo not given) | -0.34 | -1.91 | -0.608 | 1.25 | 0.851 | -0.0792 | -0.218 | 0.941 | 0.814 | 0.93 | 0.705 | 0.0542 (inactive) | 0.19 | -0.0528 | 0.522 | 1.97 | 0.0206 | -0.309 | -0.841 | 0.69
4 | COCCOC(=O)N1C(=O)[C@@]2(c3cc(C#CCCO)ccc31)[C@H](C(=O)NC[C@H](O)c1ccccc1)[C@H]1C(=O)O[C@H](c3ccccc3)[C@H](c3ccccc3)N1[C@@H]2c1ccc(OCCO)cc1 | 1.08 | -0.646 | 0.532 | 1.09 | -0.191 | -0.197 | -0.23 | -0.456 | 0.274 | 0.895 | 0.536 | 0.192 (inactive) | 0.264 | -0.155 | 0.581 | 1.72 | 0.684 | 1.3 | 0.534 | 1.13
5 | CCOC(=O)C=Cc1cccc(OC)c1O | -0.0381 | 1.61 | -1.23 | 0.155 | -0.551 | -0.122 | -0.212 | -0.344 | -0.0817 | 0.254 | 0.576 | 0.229 (inactive) | -0.426 | -0.14 | -0.288 | 0.0252 | -0.15 | 0.0147 | -1.32 | 0.149
6 | COc1ccc([Si](C)(C)[C@H]2[C@H](CCO)O[C@@]3(C(=O)N(Cc4ccccc4)c4ccc(N5C(=O)COc6ccccc65)cc43)[C@@H]2C)cc1 | -1.13 | -4.64 | 0.206 | 1.44 | 1.12 | -0.136 | 0.108 | -0.487 | 0.216 | 0.662 | 0.449 | 0.412 (inactive) | -0.0431 | -0.0552 | 0.443 | 0.69 | 0.11 | -0.101 | -0.516 | 0.211
7 | Cc1ccc(S[C@]2(C(=O)NCc3ccccc3)CC(=O)N(Cc3cc(C(F)(F)F)cc(C(F)(F)F)c3)[C@@H]2c2ccc(CO)cc2)cc1 | -0.115 | -0.763 | -0.637 | -0.477 | 0.187 | -0.12 | 0.516 | 0.0538 | -0.712 | -0.302 | 0.737 | 0.3 (inactive) | -0.128 | -0.208 | 0.433 | 1.03 | 1.28 | -1.01 | -0.568 | -0.856
8 | OCCCc1cc[n+](Cc2cccc(OC(F)(F)F)c2)cc1 | 1.47 | 0.242 | 0.208 | 0.66 | 0.56 | -0.0758 | 0.199 | 0.134 | 0.925 | 0.718 | 0.589 | 0.755 (inactive) | 0.147 | -0.101 | 0.842 | 2.02 | 0.348 | 1.28 | 0.421 | 1.09
9 | C=C[C@H](C)[C@H](O)c1ccc(OCCO)cc1 | -2.7 | -1.54 | -1.42 | -0.215 | 0.486 | -0.139 | -0.108 | -0.278 | -1.26 | -1.27 | -0.529 | -0.254 (inactive) | -0.502 | -0.185 | 0.264 | -1.09 | -0.177 | -1.74 | -2.23 | -0.802
10 | COc1ccc([Si](C)(C)[C@@H]2[C@@H](CCO)O[C@]3(C(=O)N(Cc4ccc(N5C(=O)c6cccc7cccc5c67)cc4)c4ccccc43)[C@H]2C)cc1 | -1.27 | -4.81 | -0.983 | 0.424 | 1.09 | -0.154 | -0.16 | 0.094 | -0.164 | -0.0784 | 0.308 | 0.77 (inactive) | -0.252 | -0.119 | 0.382 | 0.332 | 0.232 | -0.276 | -0.161 | -0.259
11 | CCOC(=O)C[C@H]1[C@H](OC(=O)c2ccccc2-c2ccccc2)[C@@H](NC(=O)c2ccc(-c3ccccc3)cc2)c2cc(OCCCO)ccc2N1C(=O)c1ccccc1 | 1.26 | -1.81 | 0.572 | 0.455 | -0.361 | -0.16 | -0.282 | 0.0273 | 0.539 | 0.57 | 0.822 | 0.148 (inactive) | 0.0456 | -0.11 | 0.222 | 0.961 | -0.133 | 1.23 | 0.225 | 0.534
